Assay results taken from PubChem BioAssay (EPA / NIEHS).
Records with an inconclusive call do not appear. Activity calls are given as the source filed them. Rule for the calls, unless noted: active = hit-call score of the fitted dose curve at least 0.9, where 1 is the maximum; inactive = score below 0.9.

Columns and labels:
[1] = ATG_TAL_CIS: Attagene CIS-FACTORIAL HepG2 Assay for human TAL Basal Promoter (AID 2282966); details: HepG2 Attagene cis-factorial TAL promoter reporter; actives raise or lower the signal;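 note: background control endpoint measuring basal TAL promoter reporter mRNA not a specific factor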
Outline: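 Fluorescence of labelled reporter cDNA fragments, resolved by capillary electrophoresis, gave the readout. Human HepG2 liver cells carried transiently transfected cis-element reporter units and were treated for 24 hours; activity was fitted bidirectionally against DMSO.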

[2] = ATG_TGFb_CIS: Attagene CIS-FACTORIAL HepG2 Assay for human Transforming Growth Factor (TGF) (AID 2282967); details: HepG2 Attagene CIS TGFb reporter, mRNA transcription; actives raise or lower the signal
Outline: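 Readout: fluorescently labeled reporter cDNA fragments resolved by capillary electrophoresis after RT-PCR. Transfected HepG2 cells dosed for 24 h; endogenous TF activity at TGFB1-linked cis element; gain or loss fitted relative to DMSO.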

[3] = target: X-box-binding protein 1 (Homo sapiens) (UniProt P17861); experiment: ATG_Xbp1_CIS: Attagene CIS-FACTORIAL HepG2 Assay for human X-box Binding Protein 1 (XBP1) (AID 2282972); details: HepG2 XBP1 cis-element reporter, Attagene multiplex; actives raise or lower the signal
Sequence of X-box-binding protein 1 (Homo sapiens) (P17861 whole entry, looked up): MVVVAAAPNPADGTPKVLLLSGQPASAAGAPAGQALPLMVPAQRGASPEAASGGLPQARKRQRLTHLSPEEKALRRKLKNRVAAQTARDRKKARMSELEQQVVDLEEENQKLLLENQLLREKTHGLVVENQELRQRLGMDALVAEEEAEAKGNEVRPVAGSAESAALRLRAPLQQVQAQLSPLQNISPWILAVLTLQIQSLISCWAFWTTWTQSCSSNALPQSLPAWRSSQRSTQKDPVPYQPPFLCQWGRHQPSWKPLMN
Outline: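 HepG2, transient MRTU transfection (cis-promoter driven), 24 h compound exposure. Total RNA → oligo(dT) RT → PCR → 6-FAM labeling → HpaI cut → CE. Bidirectional fit vs DMSO.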

[4] = ATG_M_19_TRANS: Attagene TRANS-FACTORIAL HepG2 Assay for M19 Transcription Factor (Internal Marker) (AID 2282974; active = hit-call score of the fitted dose curve at least 0.9, where 1 is the maximum); details: HepG2 Attagene TRANS-FACTORIAL M19 internal marker reporter
Outline: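 HepG2 transiently transfected with GAL4-UAS multiplex reporter constructs, exposed 24 h; reporter RNA quantified by RT-PCR, 6-FAM labeling, HpaI digestion and capillary electrophoresis; internal background marker fitted upward versus DMSO.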

[5] = target: Steroid hormone receptor ERR1 (Homo sapiens) (UniProt P11474); experiment: ATG_ERRa_TRANS: Attagene TRANS-FACTORIAL HepG2 Assay for human Estrogen-Related Receptor alpha (ERRa) (AID 2282971; active = hit-call score of the fitted dose curve at least 0.9, where 1 is the maximum); details: HepG2 Attagene TRANS reporter, ERRa transactivation
Sequence of Steroid hormone receptor ERR1 (Homo sapiens) (P11474 whole entry, looked up, the tested form may be a part): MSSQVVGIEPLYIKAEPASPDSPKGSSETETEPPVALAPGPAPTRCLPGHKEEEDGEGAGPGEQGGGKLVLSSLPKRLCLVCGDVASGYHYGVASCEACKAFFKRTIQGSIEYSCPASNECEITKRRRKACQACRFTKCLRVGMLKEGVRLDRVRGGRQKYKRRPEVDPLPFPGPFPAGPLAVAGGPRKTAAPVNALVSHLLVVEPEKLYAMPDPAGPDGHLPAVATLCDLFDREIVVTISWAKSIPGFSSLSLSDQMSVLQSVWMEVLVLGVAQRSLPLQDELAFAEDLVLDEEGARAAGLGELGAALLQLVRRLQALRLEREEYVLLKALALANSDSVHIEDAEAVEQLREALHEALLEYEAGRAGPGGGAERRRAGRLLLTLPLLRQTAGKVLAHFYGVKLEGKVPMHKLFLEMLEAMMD
Outline: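 Reporter transcript induction was quantified by RT-PCR and capillary electrophoresis of FAM-labelled, HpaI-cut products after 24 h treatment of HepG2 cells carrying transiently transfected GAL4-UAS reporter units and an exogenous ERRa-Gal4 fusion; activity scored as increase over DMSO.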

[6] = target: Estrogen-related receptor gamma (Homo sapiens) (UniProt P62508); experiment: ATG_ERRg_TRANS: Attagene TRANS-FACTORIAL HepG2 Assay for human Estrogen-Related Receptor gamma (ERRg) (AID 2282977; active = hit-call score of the fitted dose curve at least 0.9, where 1 is the maximum;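 note: hits increase reporter signal over DMSO so potencies reflect activators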); details: HepG2 Attagene TRANS reporter, ERRg transactivation
Sequence of Estrogen-related receptor gamma (Homo sapiens) (P62508 whole entry, looked up, the tested form may be a part): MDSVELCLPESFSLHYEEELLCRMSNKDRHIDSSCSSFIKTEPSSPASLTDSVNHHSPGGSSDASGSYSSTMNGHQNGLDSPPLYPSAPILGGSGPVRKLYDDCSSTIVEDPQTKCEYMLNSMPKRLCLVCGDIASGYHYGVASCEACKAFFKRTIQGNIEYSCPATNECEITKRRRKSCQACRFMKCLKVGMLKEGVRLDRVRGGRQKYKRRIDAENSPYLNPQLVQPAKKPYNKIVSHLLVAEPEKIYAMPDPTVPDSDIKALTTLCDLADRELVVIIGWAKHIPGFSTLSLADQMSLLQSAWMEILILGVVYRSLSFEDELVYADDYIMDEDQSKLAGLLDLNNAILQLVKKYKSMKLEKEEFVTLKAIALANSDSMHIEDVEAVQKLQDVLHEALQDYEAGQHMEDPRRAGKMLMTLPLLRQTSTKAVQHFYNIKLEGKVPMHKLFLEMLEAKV
Outline: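 Transient HepG2 transfectants, 24 h compound exposure, GAL4-UAS reporter mRNA by RT-PCR/6-FAM labelling/capillary electrophoresis; positive direction vs DMSO.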

[7] = target: Nuclear receptor subfamily 1 group I member 3 (Homo sapiens) (UniProt Q14994); experiment: ATG_CAR_TRANS: Attagene TRANS-FACTORIAL HepG2 Assay for human Constitutive Androstane Receptor (CAR) (AID 2282969; active = hit-call score of the fitted dose curve at least 0.9, where 1 is the maximum;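 note: activators raise reporter mRNA above DMSO so AC50 marks induction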); details: HepG2 Attagene TRANS-FACTORIAL CAR reporter
Sequence of Nuclear receptor subfamily 1 group I member 3 (Homo sapiens) (Q14994 whole entry, looked up, the tested form may be a part): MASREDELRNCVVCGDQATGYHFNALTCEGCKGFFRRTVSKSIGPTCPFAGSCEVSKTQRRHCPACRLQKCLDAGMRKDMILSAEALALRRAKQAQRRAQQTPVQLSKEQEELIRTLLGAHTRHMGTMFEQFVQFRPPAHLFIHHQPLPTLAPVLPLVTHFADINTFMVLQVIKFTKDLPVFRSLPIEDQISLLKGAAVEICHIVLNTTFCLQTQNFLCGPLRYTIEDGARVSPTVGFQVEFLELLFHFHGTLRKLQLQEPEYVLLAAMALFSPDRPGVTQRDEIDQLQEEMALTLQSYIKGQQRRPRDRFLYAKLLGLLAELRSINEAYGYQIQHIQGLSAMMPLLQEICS
Outline: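 Readout is reporter mRNA induction, quantified by fluorescent primer extension and capillary electrophoresis after RT-PCR. Cells were HepG2 transiently carrying chimeric NR-Gal4 constructs with GAL4-UAS reporters, treated for 24 h; activity scored upward from DMSO.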

[8] = ATG_GAL4_TRANS: Attagene TRANS-FACTORIAL HepG2 Assay for GAL4 (Internal Marker) (AID 2282976; active = hit-call score of the fitted dose curve at least 0.9, where 1 is the maximum); details: HepG2 Attagene TRANS GAL4 internal marker reporter
Outline: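 First, HepG2 cells were transfected with reporter units under GAL4-UAS control. Next, they were treated with chemical for 24 h. Finally, RNA was reverse-transcribed, PCR-amplified, FAM-labelled and resolved by capillary electrophoresis, with induction scored against DMSO.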

[9] = target: Estrogen receptor (Homo sapiens) (UniProt P03372); experiment: ATG_ERa_TRANS: Attagene TRANS-FACTORIAL HepG2 Assay for human Estrogen Receptor alpha (ERa) (AID 2282970; active = hit-call score of the fitted dose curve at least 0.9, where 1 is the maximum); details: HepG2 Attagene TRANS ERa GAL4 reporter, mRNA
Sequence of Estrogen receptor (Homo sapiens) (P03372 whole entry, looked up, the tested form may be a part): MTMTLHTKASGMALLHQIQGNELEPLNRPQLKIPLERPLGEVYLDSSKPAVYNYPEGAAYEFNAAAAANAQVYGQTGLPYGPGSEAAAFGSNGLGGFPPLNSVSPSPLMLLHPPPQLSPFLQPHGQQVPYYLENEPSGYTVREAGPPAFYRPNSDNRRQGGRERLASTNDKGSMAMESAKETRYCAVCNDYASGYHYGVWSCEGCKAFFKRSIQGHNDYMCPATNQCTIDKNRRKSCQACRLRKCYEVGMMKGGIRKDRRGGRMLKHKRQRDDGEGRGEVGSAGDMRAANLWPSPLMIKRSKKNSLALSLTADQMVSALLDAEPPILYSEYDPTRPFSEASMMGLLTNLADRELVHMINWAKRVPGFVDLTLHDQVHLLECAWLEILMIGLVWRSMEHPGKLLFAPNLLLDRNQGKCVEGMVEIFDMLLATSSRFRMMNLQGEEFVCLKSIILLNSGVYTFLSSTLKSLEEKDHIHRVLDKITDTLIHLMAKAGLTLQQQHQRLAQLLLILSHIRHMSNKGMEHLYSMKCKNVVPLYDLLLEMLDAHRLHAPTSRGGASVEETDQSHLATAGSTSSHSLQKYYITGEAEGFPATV
Outline: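 Human liver HepG2, transient transfection of multiple GAL4-UAS reporter units; TRANS format (exogenous NR-Gal4 chimera). 24 h dosing. Readout: reporter mRNA, RT-PCR, 6-FAM primer extension, HpaI digest, capillary electrophoresis. Positive direction vs DMSO.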

[10] = ATG_VDRE_CIS: Attagene CIS-FACTORIAL HepG2 Assay for human Vitamin D Receptor Element (VDRE) (AID 2282968); details: HepG2 VDRE cis-reporter transcription, actives raise or lower the signal
Outline: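 In transiently transfected HepG2 liver cells, gain or loss of reporter mRNA after 24 h exposure is scored relative to DMSO, using fluorescence detection by capillary electrophoresis of RT-PCR products.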

Measured: AC50

C=CC(C)(O)CCC=C(C)CCC=C(C)C (stereo not given)
active: [1] 166 µM | [2] 187 µM | [3] 120 µM

CCCC[n+]1ccccc1
inactive: [1] | [2] | [3] | [4]

COCCCOc1ccnc(CS(=O)c2nc3ccccc3[nH]2)c1C (stereo not given)
inactive: [1] | [2] | [5] | [3] | [6]

CCCCCCCCCCCCN
inactive: [1] | [2] | [7] | [3] | [4] | [8]

Cc1ccc(S)cc1
active: [9] 25.4 µM | [3] 53.5 µM
inactive: [1] | [2] | [4]

CC(=O)O[C@H](CC(=O)[O-])C[N+](C)(C)C
inactive: [1] | [2] | [5] | [3] | [4] | [6]

O=c1[nH]c(=O)n([C@H]2CCCO2)cc1F
inactive: [1] | [2] | [3]

O=C(O)c1cn(-c2ccc(F)cc2)c2cc(N3CCNCC3)c(F)cc2c1=O
inactive: [1] | [2] | [3] | [4] | [8]

O=C[C@@H](O)[C@H](O)[C@H](O)CO
inactive: [1] | [2] | [7] | [3] | [8]

CC1(C)[C@H]2CC[C@]1(C)[C@H](O)C2
inactive: [1] | [2] | [7] | [3] | [8]

COc1c(Cl)c(Cl)c(Cl)c(Cl)c1Cl
inactive: [1] | [2] | [7] | [3]

CSc1nc(NC2CC2)nc(NC(C)(C)C)n1
inactive: [1] | [2] | [3] | [4]

CCO[Si](CCCS)(OCC)OCC
inactive: [1] | [2] | [3] | [4] | [8]

CCCCCCCCCCCCSC
inactive: [1] | [2] | [7] | [3]

CN1Cc2c(N)cccc2C(c2ccccc2)C1 (stereo not given)
inactive: [1] | [2] | [3] | [4] | [8]

CC(C)[C@@H]1CC[C@@H](C)CC1=O
inactive: [1] | [2] | [3] | [4]

CCCCCCC#CC(=O)OC
inactive: [1] | [2] | [3] | [4] | [6]

O=C1OC2(c3cc(Br)c(O)c(Br)c3Oc3c2cc(Br)c(O)c3Br)c2c(Cl)c(Cl)c(Cl)c(Cl)c21
active: [2] 58.4 µM | [10] 16.4 µM
not listed: [1]
inactive: all other assays above

CC(=O)Nc1ccc(CC(=O)O)cc1
inactive: [1] | [2] | [9] | [3] | [4] | [8]

O=C(O)c1cn(C2CC2)c2cc(N3CCNCC3)c(F)cc2c1=O
inactive: [1] | [2] | [3] | [4] | [8]

O=C(O)c1cccc([N+](=O)[O-])c1
inactive: [1] | [2] | [3] | [8]

CCCCCCCCCCN
inactive: [1] | [2] | [3] | [4]

CC(CN1c2ccccc2Sc2ccccc21)N(C)C (stereo not given)
inactive: [2] | [4]
active: [1] 50.2 µM | [3] 24.2 µM

CCCCCCCCCCCCOCCO
inactive: [1] | [2] | [8]
active: [3] 55.5 µM

C=C(C)[C@@H]1CC[C@@H](C)C[C@@H]1O
inactive: [1] | [2] | [3] | [8]

COc1ccnc(CS(=O)c2nc3cc(OC(F)F)ccc3[nH]2)c1OC (stereo not given)
inactive: [1] | [2] | [3]

CC1CCC2CC1C2(C)C (stereo not given)
inactive: [2] | [7] | [3] | [4]

CC(C)C[C@H]1C(=O)N2CCC[C@H]2[C@]2(O)O[C@](NC(=O)[C@@H]3C=C4c5cccc6[nH]c(Br)c(c56)C[C@H]4N(C)C3)(C(C)C)C(=O)N12
active: [10] 1.3 µM
not listed: [1] | [7] | [9]
inactive: all other assays above

c1ccc2sc(SN(C3CCCCC3)C3CCCCC3)nc2c1
active: [2] 0.335 µM | [10] 4.65 µM
inactive: [7] | [3] | [4]

Cc1c(N(C)C)c(=O)n(-c2ccccc2)n1C
inactive: [2] | [10] | [7] | [3] | [8]

O=C(O)CCSCCC(=O)O
inactive: [2] | [9] | [3] | [4] | [8]

CC(CC(C)(C)C)CC(C)(C)CC(C)(C)C (stereo not given)
inactive: [2] | [10] | [7] | [3]

CC1(C)OC[C@@H]2O[C@@]3(C(=O)O)OC(C)(C)O[C@H]3[C@@H]2O1
inactive: [2] | [10] | [7] | [3] | [4] | [8]

O=Cc1ccc(F)cc1
inactive: [2] | [10] | [9] | [3] | [8]

CCCCC(CC)COCCC#N (stereo not given)
inactive: [2] | [10] | [7] | [3]

CC(=O)[C@H]1CC[C@H]2[C@@H]3CC=C4C[C@@H](O)CC[C@]4(C)[C@H]3CC[C@]12C
inactive: [2] | [3]
active: [10] 22.6 µM | [9] 1.32 µM

C=C(C)C1CCC(C)CC1O (stereo not given)
inactive: [2] | [3] | [4] | [8]

C=CC(=O)OCCOCCOCC
inactive: [2] | [4] | [6]
active: [3] 135 µM

C=O
not listed: [1] | [5] | [9]
inactive: all other assays above

O=C(O)c1ccc([N+](=O)[O-])cc1
inactive: [2] | [10] | [3] | [8]

C[C@H]1C[C@@H]2[C@H]([C@@H](O)C[C@@]3(C)[C@H]2CC[C@]3(O)C(=O)CO)[C@@]2(C)C=CC(=O)C=C12
inactive: [2] | [3]

O=C(Oc1ccccc1)c1ccc(O)cc1
inactive: [2] | [3] | [4] | [8]
active: [10] 159 µM

[Ca+2]
inactive: [2] | [10] | [3] | [8]

Nc1cccc(S(=O)(=O)c2cccc(N)c2)c1
not listed: [1] | [4] | [8]
inactive: all other assays above

Cc1c(Cl)c(=O)oc2cc(O)ccc12
active: [10] 149 µM
inactive: [2] | [7] | [3] | [4] | [8]

CC(C)(CO)[N+](=O)[O-]
inactive: [2] | [10] | [7] | [3] | [4] | [8]

O=[N+]([O-])c1ccc(C=Cc2ccc([N+](=O)[O-])cc2S(=O)(=O)O)c(S(=O)(=O)O)c1
inactive: [2] | [10] | [9] | [3] | [4]

C[C@H]1C[C@H]2[C@@H]3CCC4=CC(=O)C=C[C@]4(C)[C@@]3(F)[C@@H](O)C[C@]2(C)[C@@]1(O)C(=O)COP(=O)(O)O
inactive: [2] | [10] | [9] | [3] | [4]

CCCCN
inactive: [2] | [10] | [7] | [3] | [4] | [8]

Clc1ccc2c(c1)C(N1CCNCC1)=Nc1ccccc1O2
inactive: [2] | [8]
active: [9] 50.1 µM | [3] 33.4 µM

OC1OC[C@@H](O)[C@H](O)[C@H]1O (stereo not given in full)
inactive: [2] | [3] | [4]

CN(C)C(=N)N=C(N)N
inactive: [2] | [7] | [3] | [4] | [8]

CC1(C)CCC(C)(C)c2cc(C(=O)Nc3ccc(C(=O)O)cc3)ccc21
inactive: [2] | [3]
active: [10] 27.8 µM

CC1CCC(C(C)(C)O)CC1 (stereo not given)
inactive: [2] | [10] | [7] | [3] | [4] | [8]

CCOC(=O)c1ccccc1OC
inactive: [2] | [10] | [7] | [3] | [6]

COc1ccc(Nc2ccccc2)c(C)c1
active: [9] 7.87 µM
inactive: [2] | [5] | [3] | [6]

CC(=O)C(C)=O
inactive: [2] | [10] | [3]

CC(=O)OCC=Cc1ccccc1
not listed: [1] | [9]
inactive: all other assays above

CCC(C(=O)NC(N)=O)c1ccccc1 (stereo not given)
inactive: [2] | [5] | [3] | [4]

OCC(CO)(CO)COCC(CO)(CO)CO
inactive: [2] | [10] | [7] | [3] | [8]

C/C=C(\C)C(=O)OCc1ccccc1
inactive: [2] | [10] | [3] | [8] | [6]

CC(=O)C(=O)O
inactive: [2] | [10] | [3] | [8]

CC(C)c1cccc(O)c1
active: [9] 71.2 µM
not listed: [1] | [8]
inactive: all other assays above

NCCCCCCN
not listed: [1] | [7] | [9]
inactive: all other assays above

Cc1ccc2ccccc2n1
inactive: [2] | [10] | [3] | [4] | [8]
